What all share (test): NCI-60 one-dose screen, 48 h (100 = growth as untreated, 0 = no growth, -100 = all killed)
One test deals with RPMI-8226 leukemia. The note with it: 10 µM unless noted.
The next test deals with OVCAR-8 ovarian. Particulars: 10 µM unless noted.
The subject of another test is OVCAR-5 ovarian. Particulars: 10 µM unless noted.
The subject of the next test is OVCAR-4 ovarian. The note with it: 10 µM unless noted.
In the next test the test system is SK-OV-3 ovarian. Particulars: 10 µM unless noted.
Another test has as its system IGROV1 ovarian. The note with it: 10 µM unless noted.
For another test, the system named is OVCAR-3 ovarian. The note with it: 10 µM unless noted.
The next test relates to HS 578T breast. Particulars: 10 µM.
In another test the test system is NCI/ADR-RES ovarian. The note with it: 10 µM unless noted.
Another test relates to T-47D breast. The note with it: 10 µM unless noted.
The next test has as its system BT-549 breast. The note with it: 10 µM unless noted.
The next test has as its system MDA-MB-435 melanoma. The note with it: 10 µM unless noted.
The next test concerns SW-620 colon. The note with it: 10 µM unless noted.
Another test has as its system MCF7 breast. Particulars: 10 µM unless noted.
A further test has as its system HCT-116 colon. Particulars: 10 µM unless noted.
For another test, the system named is HCC-2998 colon. Particulars: 10 µM unless noted.
The test system of a further test is KM12 colon. The note with it: 10 µM unless noted.

Compounds without any hit were thinned out: in the full panel of roughly 83,000, 20% have a hit.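 The endpoint reported here, percent growth, reads 100 for growth as untreated, 0 for no net growth and -100 for all cells dead.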 Values without a mark were called inactive. Calls of active or inactive are those of the source. The calls were made as follows: active = growth percent below 10; inactive = the rest.

As to `COc1cc(/C=C/C(=O)c2ccc(NC(=O)CSc3nnc(-c4ccc(Cl)cc4)n3-c3ccccc3)cc2)cc(OC)c1OC`, the growth in the test on RPMI-8226 leukemia is 9.23% (active); in the test on OVCAR-8 ovarian, 62.3%; in the test on OVCAR-5 ovarian it was 128%; in the test with OVCAR-4 ovarian, 57.2%; in the test with SK-OV-3 ovarian, 86.6%; in the test on IGROV1 ovarian it was 74.7%. Further, the growth in the test with OVCAR-3 ovarian is 73.4%; with HS 578T breast, 92.9%; in the test on NCI/ADR-RES ovarian, 87.9%; in the test on T-47D breast it was 47.5%; in the test with BT-549 breast, 59.6%; in the test on MDA-MB-435 melanoma, 64.4%. The growth in the test on SW-620 colon is 68.2%; in the test on MCF7 breast it was 20.8%; in the test on HCT-116 colon it was 7.2% (active); in the test on HCC-2998 colon, 76.2%; with KM12 colon it was 67.9%.

Consider `CC1CN(CCCOC(=O)Nc2ccc(Cl)cc2)CCN1C(C)(C)C` (centres undefined), for which the growth in the test with RPMI-8226 leukemia was 100%; in the test on OVCAR-8 ovarian it was 104%; in the test on OVCAR-5 ovarian it was 105%; with SK-OV-3 ovarian, 93.8%; in the test on IGROV1 ovarian, 100%; in the test with OVCAR-3 ovarian, 104%. The growth in the test with HS 578T breast is 116%; in the test with NCI/ADR-RES ovarian it was 99.6%; in the test with T-47D breast it was 90%; with BT-549 breast, 101%; in the test with MDA-MB-435 melanoma, 102%; with SW-620 colon it was 110%. For the same compound, the growth in the test with MCF7 breast was 99%; in the test with HCT-116 colon it was 100%; with HCC-2998 colon it was 101%; with KM12 colon, 106%.

Regarding `Cc1nc2n[nH]c(N)c2nc1C`, the growth with RPMI-8226 leukemia was 106%; with OVCAR-8 ovarian, 95.1%; in the test on OVCAR-5 ovarian, 102%; with OVCAR-4 ovarian, 106%; in the test on SK-OV-3 ovarian, 104%; with IGROV1 ovarian, 97.9%. Further, the growth in the test with OVCAR-3 ovarian is 104%; with HS 578T breast, 114%; with NCI/ADR-RES ovarian, 103%; in the test with BT-549 breast, 118%; in the test on MDA-MB-435 melanoma, 107%; in the test with SW-620 colon, 108%. Further, the growth is 94.8% with MCF7 breast, 109% in the test with HCT-116 colon, 103% with HCC-2998 colon and 106% with KM12 colon.

On to `O=C(NNC(=S)Nc1ccccc1)c1ccc(Nc2ncnc3c2cnn3-c2cccc(Br)c2)cc1`, for which the growth in the test with RPMI-8226 leukemia was 110%; in the test on OVCAR-8 ovarian it was 110%; with OVCAR-5 ovarian it was 105%; with OVCAR-4 ovarian, 106%; in the test on SK-OV-3 ovarian, 101%; in the test with IGROV1 ovarian, 107%. The growth was 107% in the test on OVCAR-3 ovarian; 105% in the test with HS 578T breast; 105% in the test with NCI/ADR-RES ovarian; 104% in the test with BT-549 breast; 105% in the test on MDA-MB-435 melanoma; 104% in the test on SW-620 colon. For the same compound, the figures for the growth in the test on HCT-116 colon, in the test on HCC-2998 colon and with KM12 colon were 98.9%, 104% and 107%, respectively.

Turning to `O=c1cc(-c2ccc3c(c2)OCCO3)oc2cc(Cl)ccc12`, the growth in the test with RPMI-8226 leukemia was 28.8%; in the test with OVCAR-8 ovarian, 13.5%; in the test on OVCAR-5 ovarian, 32.8%; in the test on OVCAR-4 ovarian, -12.5% (active); with SK-OV-3 ovarian, 2.04% (active); in the test with IGROV1 ovarian it was -9.4% (active). The growth with OVCAR-3 ovarian was -40.2% (active); with HS 578T breast, 41.2%; in the test with NCI/ADR-RES ovarian it was 38.2%; with T-47D breast, 1.86% (active); in the test on BT-549 breast, 81.4%; in the test on MDA-MB-435 melanoma, 7.43% (active). Moreover, the growth in the test with SW-620 colon was 28.6%; with HCC-2998 colon, 66.2%; in the test on KM12 colon it was 21.3%.

For the compound `O=C(CSc1ccc(Cl)cc1)Nc1ccc(-c2nc3ccccc3s2)c(Cl)c1`, the growth is 38.5% in the test on RPMI-8226 leukemia; 50.8% in the test on OVCAR-8 ovarian; 99.1% with OVCAR-5 ovarian; 57.6% with OVCAR-4 ovarian; 94.7% in the test on SK-OV-3 ovarian; 69.4% in the test with IGROV1 ovarian. Besides, the growth in the test on OVCAR-3 ovarian is -10.9% (active); with HS 578T breast it was 79.1%; in the test on T-47D breast it was 34.4%; with BT-549 breast, 95.2%; with MDA-MB-435 melanoma, 77.9%; with MCF7 breast, 47.7%. The growth in the test on HCC-2998 colon was 81.1%; with KM12 colon it was 23%.

As to `O=C(NO)c1ccc(NCc2csc3ccccc23)cc1`, the growth in the test on RPMI-8226 leukemia is 35.7%; with OVCAR-8 ovarian, 42%; with OVCAR-5 ovarian, 73.4%; with SK-OV-3 ovarian, 81.8%; in the test on IGROV1 ovarian it was 55.6%; in the test on OVCAR-3 ovarian it was 66.8%. Moreover, the growth in the test on HS 578T breast is 70.5%; with NCI/ADR-RES ovarian it was 6.83% (active); in the test on T-47D breast, 41.5%; in the test on BT-549 breast, 77.6%; with MDA-MB-435 melanoma, 82.4%; in the test on SW-620 colon, 61.5%. Moreover, the growth was 83% in the test on MCF7 breast, 34.4% in the test with HCT-116 colon, 73.5% in the test with HCC-2998 colon and 66.9% in the test on KM12 colon.

`C=CCn1c(SCC(=O)Nc2ccc(C(=O)/C=C/c3ccccc3)cc2)nnc1-c1ccc(OC)c(OC)c1`: the growth in the test on RPMI-8226 leukemia is 2.52% (active); in the test with OVCAR-8 ovarian, 78.5%; in the test with OVCAR-5 ovarian, 108%; with SK-OV-3 ovarian, 93.4%; with IGROV1 ovarian, 81.6%; in the test on OVCAR-3 ovarian it was 78.1%. Also, the growth is 96.4% in the test with HS 578T breast; 80.1% in the test with NCI/ADR-RES ovarian; 50.6% in the test on T-47D breast; 59.5% in the test with BT-549 breast; 69.3% with MDA-MB-435 melanoma; 16.5% in the test with MCF7 breast. Also, the growth is -91.7% (active) in the test on HCT-116 colon, 85.3% with HCC-2998 colon and 57.3% in the test with KM12 colon.

For `F`, the growth in the test with RPMI-8226 leukemia is 22.4% [6.87 mM]; with OVCAR-8 ovarian it was 30% [6.87 mM]; in the test with OVCAR-5 ovarian it was 10.6% [6.87 mM]; with OVCAR-4 ovarian it was 76.2% [6.87 mM]; with SK-OV-3 ovarian, 8.2% [6.87 mM] (active); with IGROV1 ovarian it was 53.5% [6.87 mM]. Besides, the growth in the test on OVCAR-3 ovarian is 71.5% [6.87 mM]; in the test with NCI/ADR-RES ovarian, 8.42% [6.87 mM] (active); in the test on BT-549 breast, 5.2% [6.87 mM] (active); in the test on MDA-MB-435 melanoma it was -26.3% [6.87 mM] (active); in the test on MCF7 breast, 30.7% [6.87 mM]; with HCT-116 colon, 8.71% [6.87 mM] (active). Further, the results for the growth in the test with HCC-2998 colon and with KM12 colon were 24.4% [6.87 mM] and 9.89% [6.87 mM] (active), respectively.

Regarding `Nc1ncnc2c1N=C(c1ccc(F)cc1)CC(c1sc(Cl)nc1Cl)N2` (centres undefined), the growth in the test with RPMI-8226 leukemia is 76.5%; with OVCAR-8 ovarian it was 87.4%; with OVCAR-5 ovarian, 99.6%; in the test with OVCAR-4 ovarian, 97.9%; in the test on SK-OV-3 ovarian, 95.7%; in the test on IGROV1 ovarian, 93.5%. In addition, the growth in the test with OVCAR-3 ovarian was 101%; with HS 578T breast, 92.5%; in the test on T-47D breast it was 88.3%; in the test with BT-549 breast it was 78%; in the test with MDA-MB-435 melanoma it was 102%; in the test with SW-620 colon, 101%. Also, the growth in the test with MCF7 breast is 86.6%; in the test with HCT-116 colon, 91.1%; in the test with HCC-2998 colon it was 101%; in the test on KM12 colon, 105%.

Values taken from PubChem BioAssay (NCI).
